Assay outcomes as filed in PubChem BioAssay.
D3 antag = antagonists of human D3 dopamine receptor; P35462; D3R cells, DiscoveRx beta-arrestin luminescence, antagonist mode; stronger effect = lower value; max response, negative = inhibition, %; 2.5% of 360,000 active; in the data active means max response below about -50%; inconclusive means no clear call, values can overlap the other calls; further: on the % scale 0 is the no-effect control and ±100 the full control effect
Target sequence (P35462 whole entry, looked up): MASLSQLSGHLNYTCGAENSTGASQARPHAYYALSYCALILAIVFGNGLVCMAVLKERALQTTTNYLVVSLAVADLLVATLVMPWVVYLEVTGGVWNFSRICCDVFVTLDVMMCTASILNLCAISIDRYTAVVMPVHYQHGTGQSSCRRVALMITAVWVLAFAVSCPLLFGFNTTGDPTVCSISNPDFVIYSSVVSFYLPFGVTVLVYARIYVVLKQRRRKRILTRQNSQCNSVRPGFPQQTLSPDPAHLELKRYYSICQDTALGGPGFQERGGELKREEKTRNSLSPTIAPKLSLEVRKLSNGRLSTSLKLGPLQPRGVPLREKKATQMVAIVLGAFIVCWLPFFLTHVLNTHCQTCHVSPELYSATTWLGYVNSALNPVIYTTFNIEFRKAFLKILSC
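Cells expressing the human receptor were seeded at 1500 cells/well, incubated overnight at 37 degrees C in 5% CO2, then exposed to library compounds with dopamine controls for 90 minutes at 37 degrees C before luminescent detection.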
LDHA block = blocks human lactate dehydrogenase A | P00338 | purified LDHA, NADH/diaphorase-resazurin fluorescence; stronger effect = lower value | activity change, % (values are at about 110 or 230 µM) | 0.15% of 480,000 active; in the data active means activity change below about -30%; inconclusive means mostly about -25% to -30%;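 further: plate controls were DMSO wells for no effect and wells without enzyme for full effect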
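Human LDH5 at 2 nM final in Tris HCl pH 7.4 with 0.06 mM NADH and 0.2 mM pyruvate, reacted 5 minutes at room temperature. Remaining NADH coupled via diaphorase/resazurin; resorufin fluorescence read at 0 and 20 minutes, normalized to enzyme-free and DMSO wells.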
PI4K2A block = PI4K2A (human) kinase inhibition. Q9BTU6. purified PI4K2A, ADP-Glo luminescence, 1 h; stronger effect = lower value. activity change, negative = inhibition, % at 76.9 µM. 0.13% of 420,000 active; in the data active means activity change below about -50%; inconclusive means mostly about -30% to -49%;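 further: -100% = wells without enzyme as full effect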
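In this quantitative HTS, ADP production by PI4K2A was quantified luminescently after 1 h at ambient temperature; 100 microM adenosine served as plate-quality control.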
PI5P4K alpha inh = blocks human PI5P4K alpha kinase activity; PI5P4Kalpha enzyme, ADP-Glo luminescence, 60 min; stronger effect = lower value; max response, %; P48426; 1.2% of 330,000 active; active means max response of -50% or lower; inconclusive means between -30% and -50%; inactive means -30% or higher; further: value at the top dose of about 77 µM; on the % scale 0 is the no-effect control and ±100 the full control effect
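Single end-point luminescence (ADP-Glo) quantified ADP from PI5P4Kalpha turnover; ATP 5 microM final, 1 h at RT, 0.1% CHAPS and 0.28 mM EGTA in HEPES pH 7.4.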
D3 ag = activates the human D3 dopamine receptor | P35462 | D3R DiscoveRx beta-arrestin cells, luminescence, 90 min | max activation, % | 0.58% of 410,000 active; in the data active means max activation above about 30%; further: 0% is about no effect
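Agonist-mode cell screen: cells plated at 1500/well and incubated overnight at 37 °C, then exposed to library compounds for 90 min at 37 °C. Detection reagent was added for 30–60 min at room temperature, and luminescence was read.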
The depositor's hits bear a star; ? = inconclusive; nt = no result given. Sampled rows, rich in hits. Any-hit rate of the full collection: about 3.3%.

SMILES	D3 antag	LDHA block	PI4K2A block	PI5P4K alpha inh	D3 ag
CSc1ccc(/C=N/NC(=O)c2cc(O)cc(O)c2)cc1	-5.7	-4.7	-18.3	?	-3.8
CCOC(=O)COc1ccc(/C=C/[N+](=O)[O-])c(OCC(=O)OCC)c1	-5.2	-0.6	-8.8	nt	0.6
COCCCNC(=O)COc1ccc(Br)cc1Cl	-3.8	-11.2	-1.7	6.0	-2.2
Cc1csc(NC(=O)c2cn3ccccc3n2)n1	2.0	7.8	-55.5*	-20.7	1.6
O=C(Cc1nnc(NC(=O)c2ccccc2)s1)N/N=C/c1ccc(O)cc1	-9.7	-2.5	4.1	-28.1	-2.3
CCOc1ccc(S(=O)(=O)Nc2cccc(C(=O)NCC(c3ccco3)N(C)C)c2)cc1 (configuration not stated)	-55.6*	1.7	-5.8	8.0	-32.7
CC(C)(C)N/N=C/c1cc(Cl)cc([N+](=O)[O-])c1O	-110.2*	7.0	-5.4	-28.4	-16.2
COc1ccc(CN2CCC(C)(Oc3ccc4c(c3)OCO4)C2)c2ccccc12 (configuration not stated)	0.0	0.1	-0.9	32.0	-7.1
Cc1ccc(C(C)NC(=O)C2CCCO2)c(C)c1 (configuration not stated)	nt	-5.5	nt	nt	nt
CCOC(=O)C1=C(C)N(CCCCCC(=O)O)C(=O)NC1c1ccc(Cl)cc1 (configuration not stated)	?	-2.3	1.1	-7.2	4.1
O=C(NCc1ccc(F)cc1)c1cccc2c1C(=O)c1ccc(N3CCC(Cc4ccccc4)CC3)cc1S2(=O)=O	0.0	-5.0	-3.2	-2.0	42.7*
COc1ccc(C(=O)C2CCN(CC(=O)Nc3ccc(C)cc3)CC2)cc1	-112.8*	-7.7	-7.5	-7.6	-30.9
O=c1nc(Nc2ccccc2)oc2ccccc12	-21.6	-2.9	-0.9	-5.7	-3.3
COc1cc(C2c3cc4c(cc3OC(Nc3ccc(C(=O)O)cc3)C2C)OCO4)cc(OC)c1OC (configuration not stated)	111.7	-7.4	-1.7	-0.1	32.7*
Cc1cc(NC(=O)CCN2CCC(C)CC2)ccc1Br	-106.4*	-10.6	-2.7	10.3	-3.9
CN(N)C(=S)Nc1ccc(F)cc1	-12.5	-4.2	4.9	-2.0	37.1*
NS(=O)(=O)c1ccc(NC(=O)NC2CCSc3ccccc32)cc1 (configuration not stated)	nt	-2.3	nt	nt	nt
O=C(C1CCN(S(=O)(=O)c2cnc[nH]2)CC1)N1CCn2c1nc1ccccc12	-118.3*	-7.6	8.2	nt	-35.8
CCOc1ccccc1NC(=O)CC1Nc2cc(C)c(C)cc2NC1=O (configuration not stated)	-16.6	-6.3	1.5	-3.0	-4.8
COc1cc(/C=C/C(=O)OC2CC3CCC2(C)C3(C)C)ccc1O (configuration not stated)	-50.5*	-12.0	3.1	36.4	-2.5
O=C(NC(NNc1ccc([N+](=O)[O-])cc1)(C(F)(F)F)C(F)(F)F)c1ccc(F)cc1	-3.8	-2.3	-2.2	-71.1*	3.5
O=C(NNC(=S)Nc1cccc2ccccc12)c1cccc(Br)c1	?	-2.2	-0.8	nt	0.3
Nc1cc(CN2C(=O)c3ccccc3C2=O)cc(Cl)c1O	10.3	11.3	-12.5	nt	31.4*
Cc1ccc(S(=O)(=O)N2CC3(C)CN(S(=O)(=O)c4ccc(C)cc4)CC(C)(C2)C3)cc1	19.4	-2.7	5.4	nt	31.0*
CCN(CC)S(=O)(=O)c1cccc(NC(=O)COc2ncnc3sccc23)c1	-63.1*	-3.6	2.5	-1.2	-2.2
SMILES	D3 antag	LDHA block	PI4K2A block	PI5P4K alpha inh	D3 ag
COc1ccc(NC(=O)CC(C)=O)c(OC)c1	-24.8	6.1	4.6	-64.4*	-0.7
O=c1[nH]c(=O)n(Cc2ccco2)c2c1C(C(F)(F)F)(C(F)(F)F)N=C(c1ccc(F)cc1)N2	48.0	-9.6	2.5	nt	56.4*
CCOCCCNCc1cccc(Br)c1	nt	5.0	nt	nt	nt
COc1ccc(NC(=O)Nc2cccs2)cc1Cl	-62.7*	-0.3	-1.1	-11.5	-1.1
Cc1cc(C)c(C)c(OCCN2CCOCC2)c1	-1.2	-2.7	9.1	0.4	-19.7
COc1ccc(C(=O)N/N=C/c2cn[nH]c2-c2ccc(OC)cc2OC)cc1	-26.3	0.2	2.4	-12.2	-20.4
CC1=NN(c2cccc(F)c2)C(=O)/C1=C/c1ccc(N(C)C)cc1	0.4	-7.0	-8.1	-0.8	-1.3
CCOC(=O)c1nc2sc3c(c2c(=O)[nH]1)CCCC3	-6.7	6.4	2.9	-13.4	-6.3
Cc1ccc(-n2nnc3c(=O)n(Cc4cccc(C)c4)cnc32)cc1	-0.7	0.4	3.0	2.8	-7.5
COC(=O)C1=C(C)N(Cc2ccccc2)C(=NCc2ccc(OC)cc2)N[C@H]1c1ccccc1	-54.3*	-10.1	1.5	-18.1	-39.7
CCC(C)(C)NC(=O)c1ccc2ccccc2c1	nt	12.5	nt	nt	nt
CN1CCN(C(CNC(=O)C(=O)Nc2ccc3c(c2)OCCO3)c2ccc(F)cc2)CC1 (configuration not stated)	-0.8	-4.3	-0.1	4.4	107.6*
CC(=O)Nc1c(I)cc(I)c(C(=O)O)c1I	nt	nt	1.0	nt	65.8*
Cc1cc(Br)ccc1OCCNCc1ccccc1	-70.3*	-17.8	-0.8	16.3	-10.1
Cc1[nH]c(C)c(S(=O)(=O)Nc2cccc(Cl)c2C)c1C(=O)N1CCCC1	-65.1*	0.2	3.9	1.6	-2.9
COc1ccccc1Cc1nnc(NC(=O)c2ccc(NC(=O)C(C)C)cc2)s1	nt	0.0	nt	nt	nt
CC(=O)Nc1c(O)nc(SCc2ccccc2C#N)[nH]c1=O	-51.0*	2.8	-1.5	0.8	8.5
O=C(O)COc1ccc(/C=N/NC(=O)c2ccc(-c3csc(Nc4ccc(Cl)cc4)n3)cc2)cc1	2.7	-2.9	-4.9	-69.2*	17.4
C#CCNC(=O)C[C@H]1C(=O)N(CCc2ccc(Cl)cc2)C2=CCCC[C@@]21C(=O)OCC	nt	nt	-0.4	nt	nt
CC(C)(Oc1ccc(Br)cc1)C(=O)NCc1ccc(-c2nn3cnnc3s2)cc1	nt	-1.6	nt	nt	nt
COc1cccc(/C(O)=C2\C(=O)C(=O)N(c3ccccn3)C2c2ccccc2OC)c1 (configuration not stated)	-50.5*	-1.7	4.4	1.0	-0.9
CCN(c1ccc(NC(=O)COC(=O)c2cc(C)nc3ccccc23)cc1)C(C)C	nt	10.8	nt	nt	nt
COc1cc(C#N)ccc1OC(C)C(=O)c1ccc(Br)cc1 (configuration not stated)	nt	4.6	nt	nt	nt
O=C(C1CCC1)N1CCc2cc(S(=O)(=O)NCCN3CCN(c4ccccc4F)CC3)ccc21	-28.1	-4.0	4.9	-1.5	66.8*
COc1cccc(C#Cc2c(C=O)n(C)c3ccccc23)c1	69.1	0.4	-0.7	16.9	55.6*
CCN(c1ccccc1)S(=O)(=O)c1nnc(NC(=O)CC(C)C)s1	-65.9*	-11.0	4.2	-3.7	-12.2
